Each structure is given as a SMILES string. Inconclusive results are not listed. Values without a mark were called inactive. Activity calls are given as the source filed them. Unless noted, the call rests on the fitted dose curve; in most records, active means well fitted curve in the direction sought with a large enough effect in the repeat runs; inconclusive means weak or mixed curves; inactive means no such curve, though single readings can be large; an effect the other way counts as inactive or inconclusive.

Results on 13 molecules are retold here after PubChem BioAssay (Tox21).

The target of assay [1] is Retinoic acid receptor RXR-alpha (Homo sapiens) (UniProt P19793). Description: qHTS assay to identify small molecule agonists of the RXR signaling pathway (AID 1159527; calls by dose curve; further: nearly all actives have a fitted effect of over 35% in size). The procedure, abridged:
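Using 9-cis retinoic acid as the reference agonist, chemicals were tested in HEK 293T cells […] for 16 hr; substrate loading lasted 2 hr at room temperature.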

Assay [2] can be described thus: qHTS assay to identify small molecule antagonists of the retinoid acid receptor (RAR) signaling pathway - cell viability counter screen (AID 1159551). Further: nearly all actives have a fitted effect of over 35% in size. The gist of the method: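 Cytotoxicity counter screen in C3RL4 cells: 6 h compound exposure with 1 uM retinol (final), viability from cellular ATP by luminescence.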
A general note: Quantitative high-throughput screening tests each substance at several concentrations.

Assay [3] is described as follows: qHTS assay to identify small molecule antagonists of the estrogen related receptor (ERR) signaling pathway from Tox21 library - cell viability counter screen (AID 1224834). Further: nearly all actives have a fitted effect of over 30% in size. The procedure, abridged:
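Cytotoxicity of test substances is gauged in the same ERR cells used for the antagonist screen, after 17.5 h of compound treatment at 37 C, by CellTiter-Fluor fluorescence measured after 30 min.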

For assay [4], the target named is Luciferin 4-monooxygenase (Photinus pyralis) (UniProt P08659). Description: qHTS assay to identify small molecule inhibitors of firefly luciferase (AID 1224835). Further: nearly all actives have a fitted effect of over 25% in size. Further: potency means the concentration at half of the fitted maximal effect. The procedure, abridged:
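Inhibition of purified Photinus luciferase is measured by luminescence. Substrate levels (D-luciferin, ATP) sit at their KM values. Each compound is tested in a concentration series.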

Assay [5] is described as follows: qHTS assay to identify small molecule agonists of the constitutive androstane receptor (CAR) signaling pathway - cell viability counter screen (AID 1224836). Further: series mostly up to about 92 µM; nearly all actives have a fitted effect of over 45% in size. The gist of the method: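 23 h treatment, 37 C, 5% CO2. Cell line: HepG2 stably expressing hCAR with a CYP2B6-2.2kb construct. Co-treatment: PK11195, 0.75 uM final. Read-out: CellTiter-Fluor fluorescence intensity.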

The target in assay [6] is Nuclear receptor subfamily 1 group I member 3 (Homo sapiens) (UniProt Q14994). Description: qHTS assay to identify small molecule antagonists of the constitutive androstane receptor (CAR) signaling pathway (AID 1224838). Further: nearly all actives have a fitted effect of over 40% in size. Further: potency means the concentration at half of the fitted maximal effect. The procedure, abridged:
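Compounds were titrated across 15 concentrations onto HepG2 cells double-stably expressing hCAR and a CYP2B6-2.2kb reporter, together with 50 nM CITCO (final). After 24 h at 37 C, luciferase activity was measured by luminescence.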

Assay [7] shares this target. As to the kind of experiment: qHTS assay to identify small molecule agonists of the constitutive androstane receptor (CAR) signaling pathway (AID 1224839). Further: nearly all actives have a fitted effect of over 15% in size. Further: potency means the concentration at half of the fitted maximal effect.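 On activation: HepG2 cells stably carrying human CAR and a CYP2B6 luciferase reporter; series mostly up to about 92 µM.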 The procedure, abridged:
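Compounds tested at 15 concentrations on HepG2 cells stably harbouring hCAR and CYP2B6-2.2kb reporter constructs, co-treated with PK11195 (0.75 uM final), 24 h at 37 C; luminescent reporter signal quantified.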

Assay [8] can be described thus: qHTS assay to identify small molecule antagonists of the estrogen related receptor signaling pathway with the pleiotropic PPARgamma coactivator (PGC) from Tox21 10K library - cell viability counter screen (AID 1224840; active means well fitted cell-killing curve with a large enough effect in the repeat runs, not every such curve was filed as active; further: nearly all actives have a fitted effect of over 40% in size). The procedure, abridged: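 Step one, plate 2,000 PGC/ERR cells per well; step two, incubate 6 h at 37 C/5% CO2; step three, pin-transfer compounds; step four, incubate 17.5 h; step five, add CellTiter-Fluor and read fluorescence after 30 min.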

Assay [9] in a line: qHTS assay to identify small molecule antagonists of the estrogen related receptor signaling pathway with the pleiotropic PPARgamma coactivator (PGC) from Tox21 10K library (AID 1224841; call rule not given here; further: actives are mostly falling curves and most rising ones were filed inactive; nearly all actives have a fitted effect of over 50% in size; further: potency means the concentration at half of the fitted maximal effect; on activity, negative = inhibition: series mostly up to about 92 µM). The procedure, abridged:
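Antagonism in this quantitative HTS is taken from loss of luciferase signal in PGC/ERR cells. Cells (2,000/well) are treated with compounds in DMSO after a 6 h settling period and read by One-Glo luminescence after 18 h.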

The nature of assay [10]: qHTS assay to identify small molecule agonists of the estrogen related receptor signaling pathway with the pleiotropic PPARgamma coactivator (PGC) from Tox21 10K library (AID 1224842). Further: nearly all actives have a fitted effect of over 15% in size. The procedure, abridged:
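Luminescence from One-Glo (30 min, room temperature) measured after PGC/ERR cells had 18 h at 37 C with pinned compound (23 nL in DMSO). Cells had been seeded at 2,000 per well and pre-incubated 6 h.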

The nature of assay [11]: qHTS assay to identify small molecule antagonists of the retinoic acid receptor (RAR) signaling pathway (AID 1159552; further: nearly all actives have a fitted effect of over 50% in size; further: potency means the concentration at half of the fitted maximal effect). The procedure, abridged: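 Test chemicals and DMSO controls were pin-transferred onto C3RL4 cells a day after seeding; retinol (1 uM final) followed at once. Luminescent reporter output was quantified after 6 hr of co-incubation and 30 min with detection reagent.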

A short description of assay [12]: qHTS assay to identify small molecule agonists of the retinoic acid receptor (RAR) signaling pathway (AID 1159553). Further: potency means the concentration at half of the fitted maximal effect. The gist of the method: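 Agonist activity was scored in C3RL4 cells bearing a retinoic acid response element luciferase construct. Cells were treated with compounds for 6 hr at 37 C, and luciferase signal was measured as luminescence.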
Assay [13] can be described thus: qHTS assay to identify small molecule antagonists of the constitutive androstane receptor (CAR) signaling pathway - cell viability counter screen (AID 1224837). Further: series mostly up to about 92 µM; nearly all actives have a fitted effect of over 45% in size. The gist of the method: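 Multiplexed cytotoxicity read-out for the CAR antagonist screen: double-stable HepG2-CYP2B6-hCAR cells co-treated with 50 nM CITCO (final) and compound over 15 concentrations, incubated 23 hr, then assessed by CellTiter-Fluor fluorescence.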

Assay [14] is described as follows: qHTS assay to identify small molecule antagonists of the estrogen related receptor (ERR) signaling pathway - cell viability counter screen (AID 1224818).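 Further: series mostly up to about 46 µM; viability measured after 17.5 h of compound exposure.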 The procedure, abridged:
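Cells carrying the ERR pathway reporter were seeded and incubated for 6 hours before compound addition. After a 17.5-hour exposure at 37 C, live-cell protease activity was measured by CellTiter-Fluor fluorescence following 30 minutes of incubation.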

A short description of assay [15]: qHTS assay to identify small molecule antagonists of the estrogen related receptor signaling pathway with the pleiotropic PPARgamma coactivator (PGC) cell viability counter screen (AID 1224822; further: series mostly up to about 46 µM). The gist of the method:
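Seed PGC/ERR cells (2,000/well); incubate 6 h at 37 C/5% CO2; pin-transfer compounds in DMSO; incubate 17.5 h at 37 C; add CellTiter-Fluor; after 30 min read fluorescence.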
On the % scale 0 is the no-effect control and ±100 the full control effect.

Sequence of Nuclear receptor subfamily 1 group I member 3 (Homo sapiens) (Q14994 whole entry, looked up): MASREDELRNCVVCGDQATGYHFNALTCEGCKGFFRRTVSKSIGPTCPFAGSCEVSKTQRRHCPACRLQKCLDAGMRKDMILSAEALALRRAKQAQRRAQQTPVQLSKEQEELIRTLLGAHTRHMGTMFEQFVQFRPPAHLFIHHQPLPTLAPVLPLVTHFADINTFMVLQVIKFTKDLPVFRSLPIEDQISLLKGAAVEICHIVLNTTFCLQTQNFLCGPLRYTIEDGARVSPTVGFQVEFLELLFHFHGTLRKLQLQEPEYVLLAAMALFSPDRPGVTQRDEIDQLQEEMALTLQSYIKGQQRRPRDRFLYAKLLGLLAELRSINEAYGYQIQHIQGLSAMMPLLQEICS
Sequence of Luciferin 4-monooxygenase (Photinus pyralis) (P08659 whole entry, looked up): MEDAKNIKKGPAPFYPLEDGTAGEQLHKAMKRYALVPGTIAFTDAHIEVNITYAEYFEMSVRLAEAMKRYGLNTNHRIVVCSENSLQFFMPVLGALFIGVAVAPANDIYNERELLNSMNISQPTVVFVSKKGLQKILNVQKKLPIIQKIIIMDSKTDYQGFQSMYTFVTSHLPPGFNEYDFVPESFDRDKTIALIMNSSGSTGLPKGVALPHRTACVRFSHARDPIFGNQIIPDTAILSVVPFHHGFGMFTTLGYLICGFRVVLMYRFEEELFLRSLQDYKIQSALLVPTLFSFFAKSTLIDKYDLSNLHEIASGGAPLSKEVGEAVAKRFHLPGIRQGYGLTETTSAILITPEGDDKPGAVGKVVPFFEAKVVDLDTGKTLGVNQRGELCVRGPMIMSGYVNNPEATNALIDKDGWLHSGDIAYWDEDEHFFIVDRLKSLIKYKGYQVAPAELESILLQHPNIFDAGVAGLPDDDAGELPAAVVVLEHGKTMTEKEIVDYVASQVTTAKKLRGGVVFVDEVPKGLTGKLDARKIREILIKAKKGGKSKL
Sequence of Retinoic acid receptor RXR-alpha (Homo sapiens) (P19793 whole entry, looked up): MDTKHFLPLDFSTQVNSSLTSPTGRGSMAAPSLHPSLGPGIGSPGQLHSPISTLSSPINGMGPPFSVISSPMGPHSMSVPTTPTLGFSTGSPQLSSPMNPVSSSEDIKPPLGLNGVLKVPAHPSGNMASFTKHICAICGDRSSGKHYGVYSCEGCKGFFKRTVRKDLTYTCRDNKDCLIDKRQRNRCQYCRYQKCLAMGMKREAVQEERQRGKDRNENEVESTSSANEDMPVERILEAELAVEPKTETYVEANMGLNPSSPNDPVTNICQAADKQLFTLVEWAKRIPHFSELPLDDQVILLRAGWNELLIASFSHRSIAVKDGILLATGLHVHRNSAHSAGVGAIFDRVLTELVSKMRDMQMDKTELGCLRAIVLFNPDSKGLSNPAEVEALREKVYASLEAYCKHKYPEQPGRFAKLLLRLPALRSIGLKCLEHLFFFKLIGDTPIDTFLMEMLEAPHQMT

In the case of `COC[C@H](c1ccc(C(F)(F)F)cc1)N1CCN(C2(C)CCN(C(=O)c3c(C)ncnc3C)CC2)C[C@H]1C`, the Potency result in [1], in [3], in assay [4], in [6], in assay [7] and in assay [9] was “inactive” in each case. The Potency result in [10] is “inactive”. The outcome in assay [2], in assay [5] and in assay [8] was inactive.
Turning to `COc1ccc(NC(C)=O)cc1`, the Potency result in [1], in assay [11], in assay [12] and in assay [4] was “inactive” in each case. The call in assay [2], in assay [5], in assay [13] and in assay [8] was inactive.
In the case of `C1C2OC2C2C1C1CC2C2OC12` (stereo not drawn), the Potency entry in assay [1], in [11], in assay [12], in assay [3], in [4] and in [6] was “inactive” each time. In addition, the Potency entry in [7] is “inactive”. Also, the molecule was classed as inactive in assay [2], in assay [5], in assay [13] and in [8].
In the case of `CC(=O)c1ccc(C)cc1`, the Potency result in assay [1], in [3], in [4], in [6] and in assay [7] was “inactive” throughout. The molecule was classed as inactive in assay [2], in assay [5] and in assay [8].
Take `CCCCCCCCCCCCI`: the Potency result in [1], in [11], in assay [12], in assay [3] and in assay [7] was “inactive” in each case. For the same molecule, the result in assay [2], in assay [5], in assay [13] and in [8] was inactive. The Potency in assay [4] is 56.7 µM (active).
Turning to `Cn1ccc2cc3c(cc21)CCN3C(=O)Nc1cccnc1`, the activation in assay [1] was 14.3% [at 15.8 µM]. In addition, the activity change, negative = cytotoxicity in assay [2] was -1.31% [at 19 µM]; in assay [13], -15.3% [at 19 µM]. Also, the activity, negative = inhibition was 169% [at 19 µM] in [11] and 213% [at 19 µM] in assay [6]. Moreover, the Potency in [12] was 2.31 µM (active); in assay [4] it was 3.79 µM (active); in assay [7], 1.64 µM (active). Besides, the molecule was called inactive in [14] and in assay [15]. Further, the viability change, negative = cytotoxic is -0.1% [at 19 µM] in assay [5] and -15.1% [at 19 µM] in assay [8].
Regarding `COC(=O)c1ccc(C(=O)OC)c(C(=O)OC)c1`, the Potency result in [1], in [11], in [12], in [3], in assay [6] and in [7] was “inactive” in each case. Besides, the Potency entry in assay [9] and in [10] was “inactive” each time. In addition, the molecule was classed as inactive in assay [2], in assay [5] and in assay [8].
Turning to `NC1CCN(c2cccc(Cl)n2)CC1`, the Potency result in assay [1], in assay [11], in assay [12], in assay [3], in assay [4] and in assay [7] was “inactive” throughout. The call in [2], in [5], in assay [13] and in assay [8] was inactive.
With `COc1ccc(N=[N+]([O-])c2ccc(OC)cc2)cc1`, the Potency entry in assay [1], in assay [11], in assay [3] and in [6] was “inactive” throughout. The outcome in assay [2], in assay [5] and in assay [8] was inactive. Further, the Potency in [12] was 0.027 µM (active); in assay [4], 0.222 µM (active); in assay [7] it was 0.762 µM (active).
Turning to `O=C(O)c1ccc[n+]([O-])c1`, the Potency result in assay [1], in assay [3] and in assay [4] was “inactive” each time. In addition, the molecule was called inactive in assay [2], in assay [13] and in assay [8].
As for `CC(C)[N+](C)(C)CC(O)COc1cccc2ccccc12` (stereo not drawn), the Potency result in assay [1], in assay [3], in assay [4], in assay [6] and in assay [7] was “inactive” throughout. Further, the outcome in assay [2], in assay [5] and in [8] was inactive.
For `[O-][N+](=Nc1ccccc1)c1ccccc1`, the Potency result in assay [1] and in assay [3] was “inactive” each time. Further, the molecule was called inactive in assay [2], in [5], in [13] and in assay [8]. The Potency in assay [4] was 11.3 µM (active); in assay [7] it was 30.6 µM (active).
Take `O=S(=O)(c1cccc2cnccc12)N1CCCNCC1`: the Potency result in assay [1], in [12], in [3], in assay [4], in [7] and in assay [10] was “inactive” throughout. The molecule was classed as inactive in assay [2] and in assay [8]. The results for the Potency in [11], in assay [6] and in [9] were 29.8 µM (active), 13.3 µM (active) and 23.7 µM (active), respectively.
